From PubChem BioAssay
NS1 inh: blocks influenza NS1 protein function; Potency, µM (top dose mostly 46.1 µM), for the others: at the top dose activity, positive = more growth; hit rate 0.4% among 270,000; calls by dose curve; further: actives are rising curves; nearly all actives have a fitted effect of over 50% in size
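S. cerevisiae expressing influenza A NS1, grown in glucose, washed, then diluted 1:100 into pH 6.0 -URA galactose medium with 23 nl compound. Growth recovery read as OD600; NS1-free strain serves as control.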
Pf growth 48h: P. falciparum growth inhibition at 48 hours (one generation); P. falciparum luciferase growth in erythrocytes, 48 h; Potency, µM (titrated, usually from 28.7 µM), for the others: top-dose activity change, negative = inhibition, usual class: inhibitors; hit rate 5.9% among 310,000; AID 504832; further: on the % scale 0 is the no-effect control and ±100 the full control effect
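In quantitative HTS format, infected erythrocytes bearing luciferase-reporter parasites were treated for a single generation at 37 C. Luminescence after adding detection reagent served as the growth measure.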
Sm TGR inh: inhibitors of Schistosoma mansoni thioredoxin glutathione reductase; Q962Y6; purified TGR, DTNB reduction, TNB absorbance 405 nm; Potency, µM (top dose mostly 114 µM), inactives show top-dose activity change, negative = inhibition, most hits filed as inhibitors; hit rate 3% among 360,000; AID 485364; further: on the % scale 0 is the no-effect control and ±100 the full control effect; nearly all actives have a fitted effect of over 60% in size
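Kinetic colorimetric format: TGR-catalysed, NADPH-driven DTNB reduction monitored via TNB absorbance. Enzyme dispensed at 20 nM; compound exposure 15 min at room temperature before reaction start.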
AMA1 RON2 block: inhibitors of Plasmodium falciparum AMA1-RON2 interaction; AlphaScreen AMA1-biotinylated RON2 peptide binding; Potency, µM (highest dose often 58.2 µM), for inactives: top-dose activity change, negative = inhibition, hits mostly inhibitors; hit rate 0.2% among 360,000; AID 720542;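 further: 0% = vehicle wells and -100% = peptide control; nearly all actives have a fitted effect of over 45% in size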
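AMA1 (3D7) with his tag at 25 nM final met compounds first, then biotinylated RON2 peptide at 25 nM; detection used donor plus acceptor beads, 10 µg/mL apiece, read by AlphaScreen after 30 min at room temperature.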
Pf growth 96h: inhibits malaria parasite growth, 96 h; P. falciparum luciferase reporter growth, 96 h; hit rate 6.9% among 320,000; AID 504834; Potency, µM (titrated, usually from 28.7 µM), for the others: at the top dose activity change, negative = inhibition, most hits filed as inhibitors; further: on the % scale 0 is the no-effect control and ±100 the full control effect
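Two-generation exposure (96 h) targets delayed-death phenotype. Reporter parasites carrying integrated firefly luciferase, in red cells at 2% hematocrit and 0.05% parasitemia final, kept at 37 C, 5% CO2; luminescence loss indicates inhibition.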
The depositor's hits bear a star; u = inconclusive; x = no result shown. Rows were chosen to be rich in hits. Some 11% of all compounds tested hit in one or more screens of this group. Unless noted, the call rests on the fitted dose curve; in most records, active means well fitted curve in the direction sought with a large enough effect; inconclusive means small, poorly fitted or top-dose-only effect, or another doubt; inactive means no such curve, though single readings can be large; an effect the other way counts as inactive or inconclusive. Potency means the concentration at half of the fitted maximal effect.

SMILES | NS1 inh | Pf growth 48h | Sm TGR inh | AMA1 RON2 block | Pf growth 96h
CC1(c2ccccc2)CC(C)(C)N(C(=O)C2CCCO2)c2ccccc21 (stereo not given) | -95% | x | -11% | -9% | 2.3µM*
COc1ccc2[nH]cc(C(=O)CN(C)CCc3ccc(OC)c(OC)c3)c2c1 | 9% | -29% | 13µM* | 3% | -17%
Cc1ccc(CN2CC[C@H]3C=CCc4cccc(c43)C2)cc1 | x | 5.2µM* | -24% | -25% | u
COc1cccc(C(=O)O/N=C(\N)Cc2ccc(Cl)cc2)c1 | -71% | 10µM* | -2% | -7% | 139%
Cc1ccc(-n2c([S-])c(C(=O)NC(C)c3ccccc3)[n+]3ccccc23)cc1 (stereo not given) | x | u | 9% | 1% | u
COc1ccc(C(C)=O)cc1CC(=O)Nc1cccc(S(=O)(=O)N2CCOCC2)c1 | x | 13µM* | 8% | 2% | 7.4µM*
Oc1ccc(N2CCN(c3ncnc4sc(-c5ccccc5)cc34)CC2)cc1 | x | u | -26% | u | 15µM*
O=C(CN1C(=O)c2ccccc2S1(=O)=O)c1ccc(Cl)cc1Cl | x | x | x | 3% | x
CCOc1ccc(CCNC(=O)CS(=O)Cc2nc(-c3ccc(C)cc3)oc2C)cc1OCC (stereo not given) | 11% | -14% | -24% | -3% | -31%
COC(=O)C1=C(C)OC(N)=C(C#N)C1c1ccccc1F (stereo not given) | -5% | 5% | 2% | 0% | 39%
O=C1CN(C(=O)COc2ccc(Br)cc2F)c2ccccc2N1 | 1% | 5.9µM* | -10% | -5% | 8.3µM*
Cc1cc(C)cc(N(CCC#N)C(=O)CSc2ncnc3sccc23)c1 | x | 12µM* | -4% | -26% | u
COCCCN1C(=O)C(CC(=O)NC(c2ccccc2)c2ccccc2)CC(C(=O)N2CCCCCC2)=C1C (stereo not given) | x | x | x | 5% | x
CCCCN1C(=O)C(CC(=O)NCc2cccc3ccccc23)CC(C(=O)N(C(C)C)C(C)C)=C1C (stereo not given) | x | x | x | -5% | x
COc1cccc(OC)c1OC(=O)c1ccccc1 | x | x | x | 3% | x
Clc1cccc(CN2CCN(Cc3nc(CCc4ccccc4)no3)CC2)c1 | -4% | 4% | 1% | -5% | u
CC(=O)Nc1ccc(NCC(O)COc2ccccc2)cc1 (stereo not given) | 6% | 6% | 1% | -4% | u
Cc1cccc(C)c1NC(=O)CCCCCC1NC(=O)NC1C (stereo not given) | x | 16% | 25µM* | -13% | 34%
COc1cc(C(C)=O)ccc1OCC(=O)Nc1ccc(Cl)c(S(=O)(=O)N2CCOCC2)c1 | x | 4.1µM* | -16% | -2% | 2.1µM*
O=C(NCc1ccoc1)c1ccc(NC(=O)c2ccccc2Cl)cc1 | 5% | 1% | 35µM* | -1% | u
CC(C)CCn1c(=O)c2ccccc2n2c(CCl)nnc12 | 0% | u | 3.2µM* | -13% | u
O=C(Nc1ccccc1C(=O)Nc1ccccc1C(=O)NCc1ccco1)c1ccco1 | -7% | 8.3µM* | u | -4% | x
CCN1CCN(S(=O)(=O)c2ccc(Cl)c(C(=O)Nc3cc(Cl)ccc3N3CCOCC3)c2)CC1 | -6% | u | -28% | -12% | 13µM*
COc1ccc2oc(-c3ccc(NC(=O)c4ccc(N5CCOCC5)c([N+](=O)[O-])c4)cc3)nc2c1 | 7% | 2.3µM* | 2% | 1% | u
CC1CCN(C(=O)CN(Cc2ccc(F)cc2)S(C)(=O)=O)CC1 | 2% | -2% | 0% | -7% | -12%
SMILES | NS1 inh | Pf growth 48h | Sm TGR inh | AMA1 RON2 block | Pf growth 96h
O=[N+]([O-])c1ccc(Cl)cc1N1CCCCC1 | 2% | 22% | 0% | 5% | 19%
CC1CCC(Nc2ncnc3onc(-c4ccc(Cl)cc4)c23)CC1 (stereo not given) | x | x | 17% | x | x
Cc1noc(C)c1C(=O)N1CCCC(C(=O)c2cccc(C(F)(F)F)c2)C1 (stereo not given) | 3% | -4% | 0% | -7% | 0%
CCc1nc2c(c(=O)c3ccccc3n2C)c(=O)n1C1CCCCCC1 | -5% | u | -4% | 0% | u
O=C(Nc1ccccc1N1CCN(C(=O)c2ccc(Cl)cc2)CC1)c1ccc([N+](=O)[O-])o1 | -34% | 6.6µM* | -24% | u | -16%
COC(=O)c1ccc2c(c1O)C(=O)c1ccccc1C2=O | -41% | x | -13% | -25% | 4.1µM*
COc1ccccc1NC(=O)/C(=C/c1ccncc1)NC(=O)c1ccccc1 | 21% | -13% | 5% | 3% | 2%
Cc1ccc(C)c(NS(=O)(=O)c2cc3c4c(c2)C(C)C(=O)N4CCC3)c1 (stereo not given) | x | x | 0% | x | x
Cn1c(SCC(=O)NCc2cccs2)nnc1-c1ccc(S(=O)(=O)N2CCCC2)cc1 | 0% | u | 8% | -3% | 8.3µM*
CCOc1ccc(C2C(=O)N(C3CCCCC3)CC(=O)N2Cc2ccc(F)cc2)cc1OC (stereo not given) | x | x | -9% | x | x
CN(CC(=O)Nc1ccccc1Cl)S(=O)(=O)c1ccc(C(=O)N2CCOCC2)s1 | x | x | 8% | x | x
COc1ccccc1N1CCN(c2ncnc3c2cnn3-c2cc(Cl)ccc2C)CC1 | x | x | 15% | x | x
CCCOc1ccc(C(=O)OCC(=O)NCCc2ccc(OCC)c(OCC)c2)cc1OC | 11% | u | 0% | 13% | 13µM*
CC(=O)Nc1ccc(NC(=O)c2cc(-c3cc(C)c(C)cc3O)n[nH]2)cc1 | 10% | 1µM* | -11% | 26% | u
CCN(CC)C(=O)C1CCC(CNS(=O)(=O)c2cccc3cccnc23)CC1 (stereo not given) | -10% | -2% | -1% | -8% | 15µM*
Cc1ccc(N2C(=O)c3cccc4c([N+](=O)[O-])ccc(c34)C2=O)c2cccnc12 | 0% | 19% | -2% | -2% | u
COc1cc2oc3ccccc3c2cc1N(CC(=O)N(C)C)S(=O)(=O)c1ccccc1 | 4% | u | -28% | -6% | u
Cc1ccc(NC2=C(Cl)C(=O)c3ccccc3C2=O)cc1 | 11% | 79% | 3.5µM* | -23% | 216%
O=C(Nc1cnn(Cc2ccc(Cl)cc2)c1)c1cccs1 | -43% | 4.7µM* | -5% | 11% | 6.6µM*
COc1cc(OC)cc(C(=O)NCC2CCCN(Cc3cccc(C(C)=O)c3)C2)c1 (stereo not given) | -5% | u | 3% | -1% | 8.3µM*
c1ccc(CN2CCC(CNc3ncnc4ccccc34)C2)cc1 (stereo not given) | x | x | x | -2% | x
CCn1c(=O)c2sccc2n2c(CCCC(=O)NC3CCN(Cc4ccccc4)CC3)nnc12 | 6% | 11% | -18% | -12% | 13µM*
Cc1ccc(N(CC(=O)NCCc2ccccc2C)S(=O)(=O)N(C)C)cc1 | x | x | -1% | x | x
Cn1nnnc1SCCCNCc1cccc(OCc2ccc(F)cc2)c1 | x | x | -4% | x | x
